Experimental data: publication PMC5540273 (PLoS ONE, 2017)

Legend:
Conditions in all cases: concentration: 1 μM, replicates: in singlicate; n = 1
CAMK1 = system: CAMK1
CAMK2A = system: CAMK2A
CAMK2B = system: CAMK2B
CAMK2D = system: CAMK2D
CAMK2G = system: CAMK2G
CAMK4 = system: CAMK4
CAMKK1 = system: CAMKK1
CAMKK2 = system: CAMKK2
CASK = system: CASK
CDC2L1 = system: T1, CDC2L1
T1 construct: gene CDK11B

CDC2L2 = system: CDC2L2
CDC2L5 = system: T2, CDC2L5
T2 construct: gene CDK13

CDK11 = system: T3, CDK11
T3 construct: gene CDK19

CDK2 = system: CDK2
CDK3 = system: CDK3
CDK4-cyclinD1 = system: CDK4-cyclinD1
CDK4-cyclinD3 = system: CDK4-cyclinD3
CDK4 = system: CDK4
CDK5 = system: CDK5
CDK7 = system: CDK7
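Also: KINOMEscan kinase panel screen.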

Row | Structure (SMILES) | %Inh (CAMK1) [%] | %Inh (CAMK2A) [%] | %Inh (CAMK2B) [%] | %Inh (CAMK2D) [%] | %Inh (CAMK2G) [%] | %Inh (CAMK4) [%] | %Inh (CAMKK1) [%] | %Inh (CAMKK2) [%] | %Inh (CASK) [%] | %Inh (CDC2L1) [%] | %Inh (CDC2L2) [%] | %Inh (CDC2L5) [%] | %Inh (CDK11) [%] | %Inh (CDK2) [%] | %Inh (CDK3) [%] | %Inh (CDK4-cyclinD1) [%] | %Inh (CDK4-cyclinD3) [%] | %Inh (CDK4) [%] | %Inh (CDK5) [%] | %Inh (CDK7) [%]
1 | Cc1cccc(NC(=O)Nc2ccc(Oc3ncnc4ccn(C)c34)cc2)c1 | 0 | 0 | 0 | 0 | 0 | 0 | 0 | 0 | 0 | 0 | 0 | 0 | 77 | 0 | 2 | 0 | 0 | 0 | 15 | 0
2 | Nc1ncc(-c2cccnc2)c2scc(-c3ccc4c(c3)CCN4C(=O)Cc3ccccc3)c12 [GSK683281] | 22 | 0 | 0 | 19 | 37 | 1 | 34 | 26 | 26 | 0 | 8 | 0 | 45 | 0 | 21 | 0 | 0 | 14 | 9 | 0
3 | O=C(Nc1ccccc1F)NC1CCN(c2ccnc(Nc3ccc(F)cc3)n2)CC1 [GSK1379800] | 0 | 0 | 0 | 3 | 15 | 0 | 0 | 3 | 0 | 0 | 34 | 0 | 9 | 0 | 0 | 2 | 0 | 28 | 0 | 0
4 | CCn1c(-c2nonc2N)nc2c(C#CC(C)(C)O)ncc(OCCCCN)c21.O=C(O)C(F)(F)F.O=C(O)C(F)(F)F [GSK507274] | 31 | 0 | 0 | 4 | 19 | 50 | 0 | 0 | 19 | 0 | 0 | 0 | 0 | 3 | 16 | 0 | 0 | 0 | 0 | 0
5 | COCCOCCOc1cc2ncc3c4ccc(C#N)cc4[nH]c3c2cc1OC | 26 | 85 | 57 | 87 | 72 | 0 | 83 | 63 | 8 | 0 | 19 | 0 | 0 | 12 | 15 | 0 | 39 | 0 | 7 | 99.7
6 | COC(=O)Nc1nc2cc(Oc3ccc(NC(=O)Nc4cc(C(F)(F)F)ccc4F)cn3)ccc2[nH]1.Cl.Cl [GW681170] | 17 | 0 | 0 | 42 | 57 | 0 | 49 | 59 | 0 | 0 | 18 | 69 | 98.1 | 16 | 7 | 7 | 0 | 50 | 0 | 94.1
7 | C[C@@H](Oc1cc(-n2cnc3cc(-c4ccnc(NCCS(C)(=O)=O)c4)ccc32)sc1C(N)=O)c1ccccc1Cl [GSK907232] | 15 | 0 | 0 | 5 | 33 | 0 | 21 | 80 | 57 | 0 | 5 | 0 | 20 | 13 | 16 | 0 | 0 | 0 | 0 | 0
8 | O=C(Nc1n[nH]c2cc(-c3ccoc3)ccc12)C1CC1 [SB-738481] | 0 | 8 | 0 | 14 | 25 | 0 | 2 | 18 | 0 | 0 | 0 | 29 | 0 | 76 | 51 | 14 | 3 | 0 | 17 | 71
9 | CCS(=O)(=O)c1ccc(OC)c(Nc2nccc(-c3c(-c4cccc(NC(=O)c5c(F)cccc5F)c4)nn4ncccc34)n2)c1 [GSK326180] | 9 | 0 | 0 | 15 | 27 | 0 | 0 | 20 | 16 | 0 | 15 | 0 | 11 | 0 | 7 | 0 | 12 | 0 | 0 | 0
10 | CCCCc1nn2ncccc2c1-c1ccnc(Nc2ccc(N3CCN(C)CC3)cc2)n1 [GW684941] | 28 | 0 | 0 | 0 | 0 | 0 | 0 | 0 | 16 | 0 | 7 | 0 | 19 | 0 | 9 | 63 | 53 | 46 | 0 | 34
11 | Cl.c1ccc(-c2ccc3c(Nc4ccc5[nH]ncc5c4)ccnc3c2)nc1 [GW440137] | 11 | 0 | 0 | 12 | 16 | 0 | 0 | 19 | 13 | 0 | 16 | 0 | 3 | 0 | 0 | 0 | 29 | 0 | 0 | 8
12 | Cc1ccc(F)c(C(=O)Nc2cccc(-c3nn4ccccc4c3-c3ccnc(Nc4cccc(F)c4)n3)c2)c1F [GSK361061] | 26 | 5 | 0 | 8 | 15 | 11 | 17 | 14 | 19 | 0 | 23 | 0 | 14 | 11 | 17 | 0 | 0 | 3 | 4 | 0
13 | Cl.Cl.NCC(NCc1ccc(-c2ccnc3[nH]ccc23)s1)c1ccccc1 (centres unmarked) [GSK1321565] | 10 | 0 | 0 | 13 | 19 | 0 | 0 | 9 | 0 | 0 | 23 | 0 | 2 | 0 | 0 | 5 | 0 | 50 | 0 | 65
14 | c1ccc(Oc2ccc(Nc3ccnc4cc(-c5ccc(CNCCN6CCOCC6)o5)ccc34)cc2)nc1 [GW567145] | 26 | 0 | 0 | 0 | 1 | 0 | 0 | 0 | 0 | 0 | 5 | 0 | 1 | 0 | 0 | 38 | 0 | 1 | 0 | 8
15 | CC(C)(C)c1ccc2nccc(Nc3cccc(O)c3)c2c1 [GW856795] | 0 | 0 | 0 | 0 | 0 | 0 | 2 | 0 | 0 | 0 | 0 | 36 | 17 | 0 | 0 | 55 | 0 | 32 | 0 | 1
16 | Cc1ccc(C(=O)N2CC[C@@H](O)C2)cc1-n1c(C)cc(OCc2ccc(F)cc2F)c(Br)c1=O | 0 | 0 | 0 | 0 | 0 | 0 | 0 | 0 | 0 | 0 | 0 | 0 | 0 | 0 | 0 | 0 | 0 | 0 | 0 | 0
17 | CNC(=O)c1ccccc1Nc1nc(Nc2ccc(N3CCOCC3)cc2)ncc1Cl.Cl [GSK1576028] | 77 | 25 | 14 | 22 | 49 | 0 | 93.2 | 95 | 71 | 16 | 20 | 0 | 0 | 39 | 31 | 47 | 45 | 28 | 29 | 96.6
18 | CCc1ccc(-c2ccc3c(c2)-c2c(cnn2C)S(=O)(=O)N3C)cc1 | 2 | 0 | 4 | 0 | 13 | 0 | 13 | 12 | 3 | 0 | 0 | 20 | 7 | 0 | 0 | 3 | 3 | 0 | 0 | 6
19 | Cl.c1ccc(-c2ccc3c(Nc4ccc5[nH]ccc5c4)ccnc3c2)nc1 [GW440138] | 0 | 0 | 0 | 7 | 18 | 0 | 3 | 12 | 0 | 0 | 7 | 0 | 4 | 0 | 0 | 27 | 0 | 35 | 0 | 0
